Experimental data published in PubChem BioAssay (EPA / NIEHS).
The source made the active and inactive calls. The calls were made as follows: active = hit-call score of the fitted dose curve at least 0.9, where 1 is the maximum; inactive = score below 0.9.

Assay: APR_HepG2_MitoMass_24hr: Apredica 24-hour HepG2 Assay for Mitochondrial Mass (AID 2282912)
Conditions: high-content imaging, actives raise or lower the signal
Description: APR_HepG2_24hr is a cell-based, multiplexed-readout assay that uses HepG2, a human liver cell line, with measurements taken at 24 hours after chemical dosing in a 384-well plate.APR_HepG2_MitoMass_24hr is one of 10 assay component(s) measured or calculated from the APR_HepG2_24hr assay. It is designed to make measurements of cell phenotype, a form of morphology reporter, as detected with fluorescence intensity signals by HCS Fluorescent Imaging technology.Data from the assay component APR_HepG2_MitoMass_24hr was analyzed into 1 assay endpoint. This assay endpoint, APR_HepG2_MitoMass_24hr, was analyzed with bidirectional fitting relative to DMSO as the negative control and baseline of activity. Using a type of morphology reporter, gain or loss-of-signal activity can be used to understand changes in the signaling. Furthermore, this assay endpoint can be referred to as a primary readout, because this assay has produced multiple assay endpoints where this one serves a signaling function. To generalize the intended target to other relatable targets, this assay endpoint is annotated to the cell morphology intended target family, where the subfamily is organelle conformation.
Cells were treated with dimethyl sulfoxide (DMSO) as a solvent control at a final concentration of 0.5% v/v or with compounds in DMSO with a resulting final DMSO concentration of 0.5% v/v. Compound treatment was done at concentrations of 0.39, 0.78, 1.56, 3.12, 6.24, 12.5, 25, 50, 100, and 200 uM in duplicate on each plate. Cells were treated with compounds for 1, 24, or 72 hr. Carbonyl […] m-chloro-phenylhydrazone (CCCP) and taxol were used as positive controls for mitochondrial function and cytoskeletal stability, respectively; DMSO served as the negative control for this experiment. Cells were fixed by the direct addition of 50 uL formaldehyde in Hank's Balanced Salt Solution (HBSS) to a final concentration of 3.7%. After incubation in the fixation medium for 30 min at room temperature (293-298 K), cells were rinsed twice with HBSS and treated with cell permeabilization buffer (16 uL of 0.5% Triton X-100) for 10 min at room temperature (293-298 K) before labeling. For mitochondrial membrane potential and mitochondrial measurements, pre-fixed cells were incubated with 50 uL of MitoTracker Red CMXRos (Invitrogen) at a concentration of 250 nM for 30 min before fixation. In the remaining cases, post-fixed cells were labeled by incubation with a multiplexed mixture of primary antibodies in HBSS for 60 min at room temperature (293-298 K) to detect immunoreactivity of c-Jun (1:500), phospho-histone H3 (1:100), phospho-histone H2A.x (1:200), p53 (1:400), alpha-tubulin (1:200) and Hoechst 33342 (2 ug/mL). Cells were labeled for multiplexed imaging on two separate plates: a) Hoechst 33342, MitoTracker Red, phospho-histone H3, and alpha-tubulin, and b) Hoechst 33342, phospho-histone H2A.x, and c-Jun. A final rinse with HBSS (50 uL) was performed before analysis. The primary and secondary antibodies for the proteins were phospho-histone H3 (rabbit anti-phospho-histone H3 and FITC-donkey anti-rabbit IgG), phospho-histone H2A.x (mouse anti-phospho-histone H2A.x and FITC-donkey anti-mouse IgG), c-Jun (rabbit anti-phospho-c-Jun and Cy3-donkey anti-rabbit IgG), p53 (sheep anti-p53 and Cy5-donkey anti-sheep IgG), alpha-tubulin (mouse anti-alpha-tubulin and Cy5-donkey anti-mouse IgG). These antibodies are available as the CellCiphr HepG2 assay kit (Millipore).Digital images of each well were captured using a Cellomics ArrayScan VTI (Thermo Scientific Cellomics) (0.8 NA objective, 0.63x optical coupler, and XF-93 filter set) at 20x magnification. The images were acquired using the autofocus feature of the ArrayScan instrument, which entails the following steps. First, the camera focuses on channel 1 (Hoechst 33342), where nuclei are identified. Second, a Z offset of 1 um is used for capturing mitochondria (MitoTracker Red). […]

Structure (SMILES) | outcome | AC50
Nc1cccc2c(N)cccc12 | inactive | –
Cc1oc(-c2ccccc2)nc1CCOc1ccc(C[C@H](Nc2ccccc2C(=O)c2ccccc2)C(=O)O)cc1 | inactive | –
CC(=O)CC(C)(C)O | – | 8.56 µM (active)
CCCCCCCCC(=O)O | inactive | –
CN1CCN(c2ccccc2/C=C2\SCCN(c3ccc(Cl)c(Cl)c3)C2=O)CC1 | inactive | –
O=C(/C=C/c1ccc(O)cc1)CC(=O)/C=C/c1ccc(O)cc1 | – | 61 µM (active)
CCCOC(=O)c1ccc(O)cc1 | inactive | –
CC(C)(C)CC(C)(C)c1ccc(O)c(-n2nc3ccccc3n2)c1 | inactive | –
CCCCCCCCOC(=O)CCCCCCCCC(=O)OCCCCCCCC | inactive | –
CC(=O)NC1(c2cccc(F)c2)CCN(CC[C@@]2(c3ccc(Cl)c(Cl)c3)CN(c3ccccc3)C(=O)CO2)CC1 | – | 151 µM (active)
NC(=O)N1C(=O)C(C(=O)c2cc(Cl)cs2)c2cc(F)c(Cl)cc21 (stereo not given) | – | 107 µM (active)
C#C[C@]1(O)CC[C@H]2[C@@H]3CCC4=CC(=O)CC[C@@H]4[C@H]3CC[C@@]21C | inactive | –
O=C(OCCOCCOC(=O)c1ccccc1)c1ccccc1 | inactive | –
CCC(C)(C)C1CCC(O)CC1 (stereo not given) | inactive | –
COCC(C)O (stereo not given) | inactive | –
O=[N+]([O-])c1ccc(O)cc1 | inactive | –
CCCCC(CC)COC(=O)CCCCC(=O)OCC(CC)CCCC (stereo not given) | inactive | –
CCc1ccc(CCOc2ccc(CC3SC(=O)NC3=O)cc2)nc1 (stereo not given) | inactive | –
C=C(C)C(=O)OCCC(F)(F)C(F)(F)C(F)(F)C(F)(F)C(F)(F)C(F)(F)F | inactive | –
CCOC(=O)CC(O)(CC(=O)OCC)C(=O)OCC | inactive | –

Structure (SMILES) | outcome | AC50
OC1CCCCC1 | inactive | –
NC(=O)N(O)[C@@H]1C=C[C@H](Oc2cccc(Oc3ccc(F)cc3)c2)C1 | inactive | –
N#C[C@@H]1CC(F)(F)CN1C(=O)CNC1CC2CCC(C1)N2c1ncccn1 (stereo not given in full) | inactive | –
CC[C@H](C)[C@@H](C(=O)O)n1sc2ccccc2c1=O | inactive | –
OCCC(F)(F)C(F)(F)C(F)(F)C(F)(F)C(F)(F)C(F)(F)F | inactive | –
CCC(=C(c1ccc(O)cc1)c1ccc(OCCN(C)C)cc1)c1ccccc1 | inactive | –
OCCC(F)(F)C(F)(F)C(F)(F)C(F)(F)C(F)(F)C(F)(F)C(F)(F)C(F)(F)F | – | 29.9 µM (active)
CCCCC(CC)COC(=O)CCCCC(=O)OCc1ccccc1 (stereo not given) | inactive | –
CC(C)CCCCCCOC(=O)CCCCC(=O)OCCCCCCC(C)C | inactive | –
Oc1cc2ccccc2c2ccccc12 | – | 97.7 µM (active)
CC#C[C@]1(O)CC[C@H]2[C@@H]3CCC4=CC(=O)CCC4=C3[C@@H](c3ccc(N(C)C)cc3)C[C@@]21C | inactive | –
CCCCCCCCCCCCCCCS(=O)(=O)Oc1ccccc1 | inactive | –
Oc1cccc(O)c1 | inactive | –
CCCCC[C@H](O)CC(=O)CCc1ccc(O)c(OC)c1 | inactive | –
COc1cc(CCC(=O)CC(=O)CCc2ccc(O)c(OC)c2)ccc1O | inactive | –
CCCCCCCCCCCCN1CCCC1=O | – | 51 µM (active)
CCCCCCCCCCCCc1ccccc1S(=O)(=O)O | inactive | –
CC[C@H](c1ccc(O)cc1)[C@@H](CC)c1ccc(O)cc1 | inactive | –
c1ccc2cc3c(ccc4ccccc43)cc2c1 | – | 55.8 µM (active)
CC1=C(/C=C/C(C)=C/C=C/C(C)=C/C(=O)O)C(C)(C)CCC1 | – | 92.6 µM (active)
